{"source": "the supplement of paper PMC3334620", "note": "Over roughly 33,000 sequences, “E-score (-0.5 to 0.5)” has its median near -0.053; the highest 2% begin near 0.37. For the sample, the highest values were picked, then their nearest neighbours and some sequences at random."}
{"molecular_target": "Hap1 (UniProt P0CE41)", "sequence (P0CE41 whole entry, the tested form may be a part)": "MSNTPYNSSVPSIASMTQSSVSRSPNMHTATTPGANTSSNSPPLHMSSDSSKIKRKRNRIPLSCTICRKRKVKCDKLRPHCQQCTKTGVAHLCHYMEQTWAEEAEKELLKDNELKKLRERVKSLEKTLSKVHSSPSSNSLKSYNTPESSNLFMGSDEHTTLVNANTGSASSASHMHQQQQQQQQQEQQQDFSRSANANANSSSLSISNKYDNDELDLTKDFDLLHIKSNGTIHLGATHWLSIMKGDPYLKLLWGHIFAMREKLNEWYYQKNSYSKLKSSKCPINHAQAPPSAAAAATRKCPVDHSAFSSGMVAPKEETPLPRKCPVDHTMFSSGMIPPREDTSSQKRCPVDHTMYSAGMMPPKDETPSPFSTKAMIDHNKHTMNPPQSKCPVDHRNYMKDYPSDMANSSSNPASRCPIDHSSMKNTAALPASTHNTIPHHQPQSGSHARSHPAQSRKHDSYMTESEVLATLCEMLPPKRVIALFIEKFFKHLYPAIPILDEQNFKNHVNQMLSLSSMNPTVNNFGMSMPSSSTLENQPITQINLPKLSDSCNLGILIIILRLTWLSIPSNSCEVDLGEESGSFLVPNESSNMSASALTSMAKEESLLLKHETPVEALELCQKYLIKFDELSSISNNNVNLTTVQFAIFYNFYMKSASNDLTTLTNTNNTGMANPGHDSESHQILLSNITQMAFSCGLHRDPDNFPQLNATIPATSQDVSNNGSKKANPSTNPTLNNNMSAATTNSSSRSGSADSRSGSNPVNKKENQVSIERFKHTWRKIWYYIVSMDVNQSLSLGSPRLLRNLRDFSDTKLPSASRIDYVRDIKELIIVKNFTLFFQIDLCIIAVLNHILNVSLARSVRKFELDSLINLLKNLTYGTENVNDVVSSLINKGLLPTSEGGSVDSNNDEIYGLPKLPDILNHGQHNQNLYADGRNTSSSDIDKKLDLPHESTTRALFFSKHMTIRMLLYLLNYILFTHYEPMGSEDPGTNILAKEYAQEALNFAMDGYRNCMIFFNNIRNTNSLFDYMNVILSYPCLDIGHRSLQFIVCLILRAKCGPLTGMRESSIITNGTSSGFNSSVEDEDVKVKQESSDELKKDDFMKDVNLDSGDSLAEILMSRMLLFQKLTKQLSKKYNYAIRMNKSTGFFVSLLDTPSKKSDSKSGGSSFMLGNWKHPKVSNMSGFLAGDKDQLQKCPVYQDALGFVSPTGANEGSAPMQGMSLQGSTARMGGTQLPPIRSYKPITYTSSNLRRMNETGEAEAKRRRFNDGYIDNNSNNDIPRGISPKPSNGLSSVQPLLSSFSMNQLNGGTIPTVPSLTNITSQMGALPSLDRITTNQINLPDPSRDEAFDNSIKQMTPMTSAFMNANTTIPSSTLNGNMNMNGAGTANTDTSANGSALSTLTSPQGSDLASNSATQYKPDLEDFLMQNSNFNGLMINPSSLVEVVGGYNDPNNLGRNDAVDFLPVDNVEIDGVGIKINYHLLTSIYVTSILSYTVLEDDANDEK", "assay": "PBM E-score (8-mer binding enrichment) (E-score (-0.5 to 0.5)); higher = stronger / more preferred TF binding", "settings": "protein concentration: 200 nM; construct: GST-DNA-binding domain", "experimental": "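Universal 'all 10-mer' protein binding microarrays (Agilent AMADID 015681) probed with GST-tagged S. cerevisiae TFs (full-length or DBD) made by in vitro transcription/translation (PURExpress), about 100-200 nM. Bound TF was detected with fluorescent anti-GST. Each ungapped 8-mer (which stands for itself and its reverse complement) is scored by the PBM enrichment score (E-score), a modified Wilcoxon-Mann-Whitney statistic from -0.5 to +0.5, computed with the Universal PBM Analysis Suite. Scale: above 0.35 generally sequence-specific binding.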"}
{"sequence": "CCACTGCG", "PBM E-score": -0.0793}
{"sequence": "AGGCAATG", "PBM E-score": -0.17}
{"sequence": "CCACCGGA", "PBM E-score": 0.432}
{"sequence": "CAGTAGAA", "PBM E-score": -0.229}
{"sequence": "CACGGAAA", "PBM E-score": 0.295}
{"sequence": "ACTAAACG", "PBM E-score": -0.112}
{"sequence": "AAAACCCG", "PBM E-score": 0.4}
{"sequence": "TCACGGAA", "PBM E-score": 0.329}
{"sequence": "CAGAAACC", "PBM E-score": -0.0171}
{"sequence": "GACCGGAC", "PBM E-score": 0.41}
{"sequence": "AGCCGGAG", "PBM E-score": 0.404}
{"sequence": "CGTCCGAG", "PBM E-score": 0.401}
{"sequence": "ATCTAAAT", "PBM E-score": 0.149}
{"sequence": "GCAACTTA", "PBM E-score": 0.0419}
{"sequence": "GCCCTTCA", "PBM E-score": -0.165}
{"sequence": "GCTCCGCA", "PBM E-score": 0.164}
{"sequence": "CGGTTATA", "PBM E-score": 0.371}
{"sequence": "CAGATAGG", "PBM E-score": -0.142}
{"sequence": "AAACCCGA", "PBM E-score": 0.439}
{"sequence": "CCTCGGGC", "PBM E-score": 0.31}
{"sequence": "AGTCCTAA", "PBM E-score": -0.207}
{"sequence": "AATATCCA", "PBM E-score": 0.0415}
{"sequence": "AACGCGGG", "PBM E-score": 0.267}
{"sequence": "GCGGTGTA", "PBM E-score": -0.063}
{"sequence": "ACTGTACG", "PBM E-score": -0.167}
{"sequence": "GATATATA", "PBM E-score": 0.198}
{"sequence": "CAGGAAAA", "PBM E-score": -0.0124}
{"sequence": "ATACCGTA", "PBM E-score": 0.092}
{"sequence": "AATCCCAT", "PBM E-score": -0.107}
{"sequence": "AGGCAAAG", "PBM E-score": -0.246}
{"sequence": "AGTCCAAA", "PBM E-score": -0.119}
{"sequence": "AGCGATAA", "PBM E-score": 0.284}
{"sequence": "GAAACGGA", "PBM E-score": 0.277}
{"sequence": "AAGGAAGT", "PBM E-score": 0.113}
{"sequence": "GAAATCGC", "PBM E-score": 0.196}
{"sequence": "CTAAATCC", "PBM E-score": 0.386}
{"sequence": "ATCGGCAG", "PBM E-score": 0.315}
{"sequence": "GGTTCCGA", "PBM E-score": 0.279}
{"sequence": "ATCCGGGA", "PBM E-score": 0.239}
{"sequence": "ATATCCAG", "PBM E-score": 0.0668}
{"sequence": "CCCTCACG", "PBM E-score": -0.262}
{"sequence": "CGGACCGC", "PBM E-score": 0.367}
{"sequence": "ACTCGGCC", "PBM E-score": 0.361}
{"sequence": "CCCACCGG", "PBM E-score": 0.374}
{"sequence": "CGTCCGGC", "PBM E-score": 0.41}
{"sequence": "GGGTATGA", "PBM E-score": 0.0413}
{"sequence": "CATATCGA", "PBM E-score": 0.0363}
{"sequence": "CCCCATCG", "PBM E-score": 0.172}
{"sequence": "GGGCGTTA", "PBM E-score": 0.147}
{"sequence": "CTTTCGGA", "PBM E-score": 0.399}
{"sequence": "CCCCGAGC", "PBM E-score": 0.351}
{"sequence": "GCCGCACA", "PBM E-score": -0.0419}
{"sequence": "TGCTAGAA", "PBM E-score": -0.118}
{"sequence": "GAACACGA", "PBM E-score": -0.0354}
{"sequence": "CGCCGGTA", "PBM E-score": 0.345}
{"sequence": "GCCCTGAA", "PBM E-score": 0.0376}
{"sequence": "CGCGCCGC", "PBM E-score": 0.228}
{"sequence": "ACGCCCCG", "PBM E-score": 0.193}
{"sequence": "AATACTTG", "PBM E-score": -0.112}
{"sequence": "CATCGGAA", "PBM E-score": 0.297}
{"sequence": "CGCGGATA", "PBM E-score": 0.309}
{"sequence": "CGGAAGCC", "PBM E-score": 0.199}
{"sequence": "ACTCCCGA", "PBM E-score": 0.2}
{"sequence": "AAAGTCCT", "PBM E-score": 0.157}
{"sequence": "CCTGGTCC", "PBM E-score": 0.138}
{"sequence": "TCGGCCGA", "PBM E-score": 0.48}
{"sequence": "GAGGCATA", "PBM E-score": 0.00364}
{"sequence": "GCCGTTAA", "PBM E-score": 0.346}
{"sequence": "CGGCCGGC", "PBM E-score": 0.422}
{"sequence": "GACCGATC", "PBM E-score": 0.341}
{"sequence": "AGACCTCT", "PBM E-score": -0.208}
{"sequence": "CCGAGAGA", "PBM E-score": 0.309}
{"sequence": "AATCCCCC", "PBM E-score": 0.133}
{"sequence": "AAGACCGA", "PBM E-score": 0.413}
{"sequence": "CCGGAGAG", "PBM E-score": 0.354}
{"sequence": "AATCCGCA", "PBM E-score": 0.247}
{"sequence": "GTACCGAA", "PBM E-score": 0.0413}
{"sequence": "CATATCGG", "PBM E-score": 0.404}
{"sequence": "CGGGAGAC", "PBM E-score": 0.216}
{"sequence": "CAAGCCGA", "PBM E-score": 0.24}
{"sequence": "ATTGCCGC", "PBM E-score": 0.0752}
{"sequence": "AAGCCGGC", "PBM E-score": 0.399}
{"sequence": "AGGACAAA", "PBM E-score": -0.016}
{"sequence": "ATTATCGG", "PBM E-score": 0.432}
{"sequence": "ATTCCGAC", "PBM E-score": 0.307}
{"sequence": "ACCGAGCT", "PBM E-score": 0.294}
{"sequence": "ACCGGGGC", "PBM E-score": 0.291}
{"sequence": "CCCGATGA", "PBM E-score": 0.285}
